Experimental data: ChEMBL document CHEMBL4513216, “Probing the Open Global Health Chemical Diversity Library for Multistage-Active Starting Points for Next-Generation Antimalarials” (ACS Infect Dis, 2020)
About 8,600 (12%) of roughly 69,000 compounds showed an effect of 50% or more. Only a selection was taken, and strong results are over-represented in it overall.

system: Plasmodium berghei; test: Screen against P. berghei liver stage (PbLuc), transformed with Luciferase, at 10uM; type: functional, HepG2; conditions: tested at 10 uM

Compared with `O=C(c1cccnc1N1CCOCC1)N1CCCC(n2cncn2)C1` (configuration not stated), `Cc1cnn(C2CCCN(C(=O)Cc3ccc4c(c3)CCO4)C2)c1` (configuration not stated) is lower in INHIBITION: 36.1% for the first, 31.8% for the second.

First: CC(C)OCCN1CCC(Nc2nccnc2C#N)CC1
Second: CC(C)COCCNC(=O)NC1CCCN(c2cnn(C)c2)C1 (configuration not stated)
The INHIBITION of the first is higher: 33.1% for the first, -49.3% for the second.

First: Cc1ccc(CN2CCC3(CCC3NS(=O)(=O)c3ccccc3)CC2)o1 (configuration not stated)
Second: CO[C@@H]1CO[C@@]2(CCCN(S(=O)(=O)c3ccccc3)C2)C1
The INHIBITION of the first is lower: -12.4% for the first, 40.4% for the second.

Going from `O=c1ccc2c(n1CCN1CCCC1)CCN(Cc1ccoc1)CC2` to `c1cc(CN2CCC(n3cc(CN4CCCC4)nn3)CC2)cs1`, the INHIBITION rises from 8.47% to 42.1%.

Going from `COCCN1CCCC(c2cncc(Oc3ccccc3OC)n2)C1` (configuration not stated) to `COCC(=O)N1CCC(c2cncc(-c3cccc(F)c3)n2)CC1`, the INHIBITION rises from -5.71% to 8.72%.

First: Cc1cc(N2CCC(n3cc(CN4CCSCC4)nn3)CC2)ccn1
Second: O=C1CN(Cc2cn(C3CCN(C4CSCCSC4)CC3)nn2)CCN1
The INHIBITION of the first is lower: 30.9% for the first, 65.6% for the second.

Going from `O=C1CN(Cc2cn(CC3CCCN(C4CCSCC4)C3)nn2)CCN1` (configuration not stated) to `O=C1CN(Cc2cn(CC3CCN(C4CCSCC4)CC3)nn2)CCN1`, the INHIBITION falls from 54.5% to 32.2%.

Compared with `OC1CCCN(Cc2cn(CC3CCN(C4CCSCC4)CC3)nn2)C1` (configuration not stated), `O=C(CC1CCCC1)N1CC[C@H]2[C@H]1CCN2c1nncs1` is higher in INHIBITION: 18.3% for the first, 43.8% for the second.

Going from `c1cncc(CN2CC(Cc3nccc4cc[nH]c34)C2)c1` to `CNc1cccc(C2CCCN(C(=O)c3ccncc3)C2)n1` (configuration not stated), the INHIBITION rises from 19.3% to 42.1%.

First: O=C(NCC1CCC1)c1ccc(-n2ccnc2)nn1
Second: CNc1cccc(C2CCCN(C(=O)c3cnccn3)C2)n1 (configuration not stated)
The INHIBITION of the first is higher: -15% for the first, -37% for the second.

Compared with `CCCOc1ccc(C(=O)Oc2cc(=O)n3cccc(C)c3n2)cc1`, `CCOc1ccc(CNC(=O)c2cnc(OC)nc2)cc1` is higher in INHIBITION: 0.207% for the first, 52.7% for the second.

Compared with `CC1c2ncc(COCc3ccccn3)n2CCN1C1CCCC1` (configuration not stated), `CCOCC(=O)N1CCC2(CC1)COC(COCc1ccccn1)C2` (configuration not stated) is lower in INHIBITION: 37.8% for the first, -13% for the second.

First: O=C(O)c1ccccc1-c1ccc(Cn2c(=O)cc[nH]c2=O)cc1
Second: O=C(NCCn1nc2ccccn2c1=O)c1sccc1-c1ccccc1
The INHIBITION of the first is higher: 2.55% for the first, -20.53% for the second.

Going from `Cc1ccnc(C2CCCN2C(=O)CN(C)C)n1` (configuration not stated) to `CNc1cccc(C2CCCN(C(C)=O)C2)n1` (configuration not stated), the INHIBITION rises from -16.5% to -1.58%.

Compared with `CN(C)C(=O)CN1CCC(c2cccc(Cc3ccc(F)cc3)n2)CC1`, `COCC(=O)N1CCC(c2cccc(Cc3ccc(F)cc3)n2)CC1` is higher in INHIBITION: 24.4% for the first, 54% for the second.

Compared with `Fc1cccc(Cc2cncc(C3CCCN3C3CCOCC3)n2)c1` (configuration not stated), `c1ccc(Cc2cccc(C3CCCN3C3CCOCC3)n2)cc1` (configuration not stated) is lower in INHIBITION: 41.1% for the first, 32.921% for the second.

First: Fc1ccc(Cc2cccc(C3CCN(C4CCOCC4)CC3)n2)cc1
Second: CNc1cccc(C2CCCN(C(=O)Cc3ccccc3)C2)n1 (configuration not stated)
The INHIBITION of the first is lower: 72.3% for the first, 81.2% for the second.

Going from `Cc1nn(C)c2c(=O)n(C)c(NCC3CCCO3)nc12` (configuration not stated) to `Cc1cc(C)n2cc(CN3CCC(N4CCN(C)C4=O)CC3)nc2n1`, the INHIBITION falls from 49.1% to 39.1%.

First: CC(=O)N1N=C(Cc2ccccc2)OC1C(=O)NCC(C)C (configuration not stated)
Second: Cc1cccc(C(=O)NCc2ccccc2)n1
The INHIBITION of the first is lower: -21.1% for the first, 21% for the second.

First: Cn1cc(C2COC3(CCN(C(=O)c4ccccn4)CC3)C2)cn1 (configuration not stated)
Second: Cc1ccccc1C(=O)N1CCC2(CC1)CC(c1cnn(C)c1)CO2 (configuration not stated)
The INHIBITION of the first is lower: 42.7% for the first, 53.2% for the second.

Going from `CN1CC(=O)N(c2ccsc2)CC12CCN(C(=O)c1ccc[nH]1)C2` (configuration not stated) to `CN1CC(=O)N(c2ccsc2)CC12CCN(C(=O)c1ccccc1)C2` (configuration not stated), the INHIBITION rises from 15.9% to 45.5%.

First: Cn1cc(C2COC3(CCN(C(=O)c4ccc(F)cc4)CC3)C2)cn1 (configuration not stated)
Second: Cc1cccc(C(=O)N2CCC3(CC2)CC(c2cnn(C)c2)CO3)c1 (configuration not stated)
The INHIBITION of the first is lower: 18.2% for the first, 69.5% for the second.

Going from `Cc1ccc(C(=O)N2CCC3(CC2)CC(c2cnn(C)c2)CO3)cn1` (configuration not stated) to `Cn1cc(C2COC3(CCN(C(=O)c4ccsc4)CC3)C2)cn1` (configuration not stated), the INHIBITION rises from 39.2% to 69.5%.

Going from `Cn1cc(C2COC3(CCN(C(=O)c4cccc(O)c4)CC3)C2)cn1` (configuration not stated) to `Cn1cc(C2COC3(CCN(C(=O)c4cccn4C)CC3)C2)cn1` (configuration not stated), the INHIBITION rises from 32.2% to 36.9%.

First: Cn1cc(C2COC3(CCN(C(=O)c4ccn(C)n4)CC3)C2)cn1 (configuration not stated)
Second: CNc1cccc(C2CCCN(C(=O)c3ccn(C)n3)C2)n1 (configuration not stated)
The INHIBITION of the first is higher: 41.6% for the first, 26.3% for the second.

Going from `CN1CC(=O)N(c2cnn(C)c2)CC12CCN(C(=O)c1ccsc1)C2` (configuration not stated) to `CCc1ccc2nc(-c3cnn(C)c3)cc(C(=O)N3CCCC3)c2c1`, the INHIBITION falls from 51.7% to 7.3%.

First: Cc1nc(C)n(CC(=O)N2CCc3ncc(Cl)cc3C2)n1
Second: Cc1cc(C)n(Cc2cc(C(=O)N3CCCCC3c3nccs3)n[nH]2)n1 (configuration not stated)
The INHIBITION of the first is higher: 8.72% for the first, 7.83% for the second.

First: CCOC(=O)N(C)CC(=O)NCCc1coc(-c2ccc(C)cc2)n1
Second: CCOc1cccc(C(=O)NCCC(=O)NCc2ccncc2)c1
The INHIBITION of the first is higher: 11.4% for the first, -5.78% for the second.

First: Cn1cc(N2C(=O)CC[C@@H]3[C@H]2CCN3CC2CCOCC2)cn1
Second: Cn1cc(-c2cc(C(=O)N3CCOCC3)c3ccc(F)cc3n2)cn1
The INHIBITION of the first is higher: 8.52% for the first, -27.5% for the second.

Compared with `O=C(CCCN1CCCCC1)NC(C(=O)O)c1ccc(Cl)cc1` (configuration not stated), `COCC(C)NC(=O)CN1CCCC1` (configuration not stated) is lower in INHIBITION: 6.11% for the first, -9.39% for the second.

Going from `O=C(Cc1cccc(F)c1)NCCNc1ncccn1` to `COc1ncc(C(=O)NCc2ccccc2)cn1`, the INHIBITION rises from 37.4% to 64.2%.

Going from `CC(NS(C)(=O)=O)C(=O)N1CCCN(Cc2cscn2)CC1` (configuration not stated) to `Cn1ncc(N2CCN(Cc3ccc(S(C)(=O)=O)cc3)CC2)cc1=O`, the INHIBITION falls from 48.9% to 27.6%.

Compared with `CNc1cc(N2CCCC2CNCc2csc(C)n2)ncn1` (configuration not stated), `CNc1cccc(C2CCCN(C(=O)c3cscn3)C2)n1` (configuration not stated) is higher in INHIBITION: 29.425% for the first, 51.5% for the second.

Going from `CCc1ncc(C(=O)N2CCC(Nc3ccc(C)nn3)CC2)s1` to `CCCc1noc(-c2ccc(-n3ncc(C(=O)O)c3C)nc2)n1`, the INHIBITION rises from -58.7% to 7.92%.

Going from `COCC(=O)N1CC[C@]2(O)CCN(C(=O)CCc3ccsc3)C[C@@H]2C1` to `CN1CCN([C@@H]2CN(C(=O)CCOc3ccccc3)C[C@H]2O)CC1`, the INHIBITION falls from 26.9% to 6.08%.

Compared with `CCNc1ncc(C(=O)NCc2ccc3nsnc3c2)cn1`, `COc1ncc(C(=O)NCc2ccc(Br)cc2)cn1` is higher in INHIBITION: 31.9% for the first, 59.8% for the second.

Going from `COC(=O)c1ccc(C(=O)NCc2ccc(Br)cc2)cn1` to `COc1ccc(CNC(=O)c2ccc(Br)cn2)cc1`, the INHIBITION rises from 45.8% to 49%.

Going from `COC(=O)CCNC(=O)c1ccc(OCc2ccccc2)nc1` to `CC(=O)Nc1ncc(S(=O)(=O)Nc2ccccc2F)s1`, the INHIBITION rises from -8.91% to 15.9%.

First: CS(=O)(=O)CCN1CCCC1c1noc(C2CC2)n1 (configuration not stated)
Second: CS(=O)(=O)CCC(=O)N(Cc1c(F)cccc1F)C1CCCC1
The INHIBITION of the first is lower: -38.2% for the first, 55% for the second.

Going from `Cc1cccc(S(=O)(=O)N2CC[C@H]3[C@H]2CCN3c2ncccn2)c1` to `CN1CCCN(c2cnn(Cc3ccncc3)c(=O)c2)CC1`, the INHIBITION rises from 5.36% to 54.8%.

Going from `NC(=O)c1cnn2c1NCC(CNCCc1cccs1)C2` (configuration not stated) to `Cn1nccc1CCC(=O)N1CCOC(c2cnccn2)C1` (configuration not stated), the INHIBITION falls from 21.75% to 2.71%.

Going from `O=S(=O)(Cc1cc(-c2ccccc2)no1)CC1CCCO1` (configuration not stated) to `Cc1cc(C[S+]([O-])Cc2ccccc2F)no1` (configuration not stated), the INHIBITION rises from -73.1% to 40.7%.

First: CC1CCN(c2nc3cn(-c4ccc(F)cc4)c(=O)c-3c[nH]2)CC1
Second: O=C(c1cc(-c2cn[nH]c2)nc2ccc(F)cc12)N1CCSCC1
The INHIBITION of the first is lower: 24.2% for the first, 51.8% for the second.

First: O=C(c1cc(-c2cn[nH]c2)nc2cc(F)ccc12)N1CCS(=O)(=O)CC1
Second: Cc1cc(C(=O)N2CCNC(c3ccccc3)C2)c2ccc(F)cc2n1 (configuration not stated)
The INHIBITION of the first is higher: 79.9% for the first, 36.9% for the second.

Going from `O=C(O)c1cc(-c2cn[nH]c2)cc(S(=O)(=O)N2CCSCC2)c1` to `CN1CCN(c2cnn(Cc3ccc(S(C)(=O)=O)cc3)c(=O)c2)CC1`, the INHIBITION rises from -4.927% to 51.5%.

First: COCc1nnc2n1CCN(Cc1ccoc1)C2
Second: Cn1c(Cn2ncc(N3CCCC3)cc2=O)nc2ccccc21
The INHIBITION of the first is lower: 33% for the first, 37.6% for the second.

Compared with `COCCC1CCN([C@@H]2c3ccccc3C3(CCNCC3)[C@H]2O)CC1`, `CNC(=O)N(Cc1c(F)cccc1F)C1CCCC1` is higher in INHIBITION: 11.6% for the first, 16.1% for the second.

Going from `COc1ccc(-c2cc(C3CCCNC3)ccn2)cc1` (configuration not stated) to `O=C(CS(=O)(=O)Cc1ccc(F)cc1)NC1CCCCNC1=O` (configuration not stated), the INHIBITION falls from -3.02% to -90.9%.

Compared with `CN1CCCN(c2cnn(Cc3ccc(C(C)(C)C)cc3)c(=O)c2)CC1`, `Cn1c(Cn2ncc(N3CCCCC3)cc2=O)nc2ccccc21` is higher in INHIBITION: 15.7% for the first, 40.3% for the second.

First: CS(=O)(=O)CCC(=O)N(CCc1cccc(F)c1)C1CC1
Second: CNS(=O)(=O)CC(=O)N(Cc1c(F)cccc1Cl)C1CC1
The INHIBITION of the first is higher: 40.7% for the first, 17.1% for the second.

Compared with `CC(=O)N(Cc1c(F)cccc1F)C1CCCC1`, `CNS(=O)(=O)CC(=O)N(Cc1c(F)cccc1F)C1CCCC1` is lower in INHIBITION: 58.3% for the first, -5.59% for the second.

Compared with `Cn1nnnc1SC1CCN(c2ccccc2Cl)C1=O` (configuration not stated), `CCOc1ccnc(NCc2nc(C)cc(=O)[nH]2)n1` is higher in INHIBITION: 23.9% for the first, 27.8% for the second.

Going from `CC(C)[C@]1(O)CN(C(=O)CNC(N)=O)C[C@H]1C` to `CCOc1ccnc(NCCc2nc(C)cc(=O)[nH]2)n1`, the INHIBITION falls from 39.9% to 23.3%.

In the case of `CCOc1ccnc(NCc2nc(C)cc(C(F)(F)F)n2)n1`, the INHIBITION was 52.9%.
